tim10-1 inh: growth inhibitors of tim10-1 mutant yeast, primary screen, luminescence, uHTS; S. cerevisiae tim10-1 ts strain growth, BacTiter-Glo, 24 h; inhibition, % at 20 µM; hit rate 2.2% among 330,000; AID 463190, 2010;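 active means inhibition of at least 40%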;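 further: mutant grown at 25 °C; 0% = DMSO wells with yeast and 100% = wells holding no yeast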
TIM10 inh: growth inhibitors of isogenic TIM10 control yeast, primary screen, counter-screen for tim10-1 yeast inhibitor project, luminescence, uHTS. S. cerevisiae TIM10 strain growth, BacTiter-Glo luminescence, 24 h. inhibition, % at 10 µM. hit rate 1.4% among 330,000;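 active means inhibition of 40% or more at the single tested concentration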;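 further: wild-type TIM10 isogenic control strain grown at permissive 25 °C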
tim23-1 inh: growth inhibitors of tim23-1 mutant yeast, primary screen, luminescence, uHTS; S. cerevisiae tim23-1 growth, BacTiter-Glo luminescence, 24 h; inhibition, % at 20 µM; hit rate 1.3% among 330,000; AID 463212, 2010;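 active means growth inhibition of the mutant yeast at or above 50%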;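 further: temperature-sensitive mutant grown at 25 °C; plate controls were DMSO-treated mutant yeast for no effect and medium wells lacking yeast for full effect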
PfHsp90 set2: growth inhibition of PfHsp90-expressing yeast, primary screen, antimalarial PfHsp90 inhibitor project, S. cerevisiae, BacTiter-Glo luminescence, single point, set 2. BacTiter-Glo ATP, 48 h; yeast lacking PDR1 and PDR3 efflux regulators. inhibition, % at 9.4 µM. hit rate 0.32% among 310,000;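 active means every replicate shows inhibition above about 80%, whatever the replicate mean, limit read from the data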;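 further: 0% = DMSO neutral controls and 100% = 20 µM radicicol positive controls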
NALP3 yeast inh: NALP3 inflammasome inhibitors in reconstituted yeast, primary screen, luminescence, uHTS | Yeast reconstituted NLRP3/ASC/caspase-1, beta-gal luminescence, 24 h | inhibition, % at 10 µM | hit rate 0.39% among 330,000;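 active means inhibition of 50% or more; inactive means inhibition below 50%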;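 further: plate controls were induced DMSO wells for no effect and uninduced yeast grown without galactose for full effect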
tim23-1 confirm: tim23-1 mutant yeast growth inhibitors, confirmation, luminescence, single concentration | shares compounds with tim23-1 inh | S. cerevisiae tim23-1 growth, BacTiter-Glo luminescence, 24 h | AID 463218, 2010 | hit rate 83% among 4,400 | inhibition, % at 20 µM;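 active means inhibition above about 39% in either of two replicate wells at 20 µM, limit read from the data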;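 further: temperature-sensitive tim23-1 mutant grown at 25 °C; 0% = DMSO wells with yeast and 100% = medium wells without yeast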
* marks the source's active call; other numbers are inactive results; / = not tested or not shown. A selection: hits, their analogues and other compounds. The true share with any hit is near 3.7%.

SMILES	tim10-1 inh	TIM10 inh	tim23-1 inh	PfHsp90 set2	NALP3 yeast inh	tim23-1 confirm
CCC(=O)NC(c1ccc(C)cc1)c1cc(Cl)c2cccnc2c1O (stereo not drawn)	26.5	-33.8	53.6*	71.3	5.2	58.0*
O=C1OC(c2ccccc2)=N/C1=C\C=C\c1ccco1	32.5	31.1	82.0*	5.2	26.4	80.8*
c1ccc(-c2nc3ccccc3[nH]2)cc1	-14.5	21.6	50.3*	4.0	47.8	45.5*
Cc1cc(C)n2nc(C)c(-c3ccc(Cl)cc3)c2n1	16.3	14.0	51.9*	-2.7	6.0	29.7
CCCOc1cccc(C(=O)N/N=C/c2coc3ccccc3c2=O)c1	18.3	4.9	55.5*	16.8	10.9	47.2*
CCN(CC(=O)NC1CC1)S(=O)(=O)c1ccccc1	-8.4	-5.6	-2.5	8.2	1.5	/
Cc1cccc(-c2n[nH]c(=S)n2/N=C/c2cccs2)c1	10.1	32.7	50.6*	/	35.3	43.1*
Cc1ccnc(Nc2nc(-c3ccccc3)cs2)c1	16.8	9.2	29.1	-19.1	23.8	/
COc1ccc(C2CC(=O)Oc3c(C(C)C)ccc(C)c32)cc1 (stereo not drawn)	21.2	-1.8	54.2*	2.5	/	41.5*
CC(=O)N(Cc1ccc(F)cc1)c1cccc(C)c1C	14.8	15.3	4.5	23.3	-14.9	/
O=C(N/N=C/c1cc([N+](=O)[O-])ccc1O)C12CC3CC(CC(C3)C1)C2	9.2	23.0	1.8	-13.6	16.6	/
COc1ccc(N2CCN(C(=O)COC(=O)c3cccc(S(=O)(=O)Nc4cccc(C)c4)c3)CC2)cc1	-7.6	13.3	-3.5	-5.8	18.2	/
Nc1nc2ccccc2n1/N=C/c1ccc(-c2ccccc2)o1	14.5	37.6	54.5*	11.6	18.7	18.4
O=C(COc1cccnc1[N+](=O)[O-])Nc1ccc(Cl)c(S(=O)(=O)N2CCOCC2)c1	-0.4	-7.8	6.3	-4.5	1.2	/
COCc1n[nH]c(=S)n1-c1ccccc1	18.1	-0.5	0.7	-6.4	10.1	/
CC12CCC(C(=O)NCCCN3CCOCC3)(C(Br)C1=O)C2(C)C (stereo not drawn)	-7.9	-6.7	94.8*	0.2	7.0	1.3
CC1(C)CC2CC(C)(CN2C(=O)c2cc(-c3ccc(O)cc3)on2)C1 (stereo not drawn)	-36.1	-6.4	52.7*	17.0	12.0	48.0*
COc1cccc(-c2sc3ccc(OC)cc3c2C#CCCO)c1	16.1	7.5	22.1	-22.2	17.0	/
CC[N+](C)(C)CC/C=C1/c2ccccc2Sc2ccc(Cl)cc21	10.8	-12.6	-9.5	/	11.2	/
COc1ccc(NC(=O)c2cc3ccccc3cc2OC)cc1	-26.3	-19.5	50.0*	-2.6	20.9	36.0
CC(C)(C)c1nnc(NS(=O)(=O)c2cc(Cl)ccc2Cl)s1	-12.2	-0.4	-1.7	-8.9	8.8	/
CCCC(O)(c1ccc(Cl)cc1)C(CN1CCOCC1)c1ccccc1 (stereo not drawn)	28.9	9.2	31.6	5.0	-7.5	/
N#C/C(=C\c1ccccc1)C(=O)NNS(=O)(=O)c1ccc(Br)cc1	8.3	5.2	25.4	/	1.2	/
O=c1c(-c2ccccc2)c(-c2ccccc2)oc2cc(O)cc(O)c12	21.8	30.5	54.6*	123.4*	-16.4	-24.4
CCC(CC)NC(=O)Nc1ccccc1C(F)(F)F	6.9	-16.4	4.5	26.5	8.1	/
SMILES	tim10-1 inh	TIM10 inh	tim23-1 inh	PfHsp90 set2	NALP3 yeast inh	tim23-1 confirm
CCc1c(C)sc(NC(=O)c2cc(C(C)C)on2)c1C#N	9.4	10.5	25.7	7.5	30.7	/
Cc1cccc(N2C(=O)C3CCCN3C2=S)c1 (stereo not drawn)	0.9	-22.7	-3.6	-0.4	-1.0	/
Cc1nnc(NC(=O)CCn2c(=O)oc3ccccc32)s1	15.3	-24.3	5.9	6.5	25.6	/
O=C(O)c1ccc(N/N=C/c2ccc(-c3ccc(Br)cc3)o2)cc1	-2.5	-24.7	52.0*	-26.7	25.9	47.2*
CC#CCN1c2ccccc2[C@]23C[C@@H](C(=O)OC)N(C(=O)NC4CCCCC4)C2=NC(C(=O)OC)=C(C(=O)OC)[C@H]13	0.8	9.6	15.3	3.3	4.5	/
CC1CCCCC1NC(=O)CN1CCN(S(=O)(=O)c2ccc(Br)s2)CC1 (stereo not drawn)	23.6	22.5	38.8	7.4	10.3	/
O=c1c(O)c(-c2ccccc2)oc2cc(O)cc(O)c12	-7.1	-7.0	58.4*	17.5	40.9	60.8*
Cc1sc(NC(=O)c2cccs2)c(C(N)=O)c1C	21.1	22.1	50.8*	-13.5	47.0	67.3*
c1ccc(-n2nnnc2NCCc2c[nH]c3ccccc23)cc1	14.7	-2.8	5.7	/	8.3	/
O=C1N=C(N2C=CC(=C3C=CNC=C3)C=C2)/C(=C/N=NC(=O)c2ccccc2)S1	-9.2	14.0	11.5	-2.6	19.4	/
O=C(NC(=S)NCc1ccco1)c1ccc(Br)cc1	32.7	30.7	56.4*	/	-2.1	45.3*
COc1cccc(/C=N/NC(=O)C(=O)NCc2ccco2)c1OC	20.9	12.1	7.5	-0.5	15.9	/
NC(=S)NN=C1c2ccccc2-c2ccccc21	35.9	39.8	57.2*	-17.8	26.1	46.0*
CCOC(=O)NN=C1c2ccccc2-c2ccccc21	18.6	10.8	34.7	-39.0	-1.3	/
O=C(Nc1nc(-c2cccs2)c(-c2ccccc2)s1)c1ccco1	25.6	36.0	55.3*	-25.7	-24.4	62.4*
Cc1cccc(OCC(=O)O/N=C(\N)Cc2ccc([N+](=O)[O-])cc2)c1	15.2	32.0	24.8	0.7	22.1	/
O=C(COC(=O)c1ccco1)c1ccc(Cl)cc1	17.8	4.0	11.9	8.7	6.2	/
CS(=O)(=O)c1ccc2nc(NC(=O)c3ccco3)sc2c1	30.7	29.0	54.2*	27.2	13.4	52.2*
CCOCCCN(C(=O)c1snc(C(N)=O)c1N)C(C(=O)NC1CCCC1)c1ccc(OC)cc1 (stereo not drawn)	5.5	-7.7	15.9	-66.0	7.5	/
Cc1c(-n2cc(C(=O)O)c(=O)c3cc(F)c(N4CCCC(O)C4)c(F)c32)c(=O)n(-c2ccccc2)n1C (stereo not drawn)	5.6	-0.3	9.0	9.8	18.8	/
CC(C)N(Cc1nnc(-c2ccc(Cl)cc2)o1)C(=O)c1cc2ccccc2o1	2.7	-0.2	31.5	23.3	33.5	/
Cc1cc(N2CCCCCC2)n2nc(C)c(-c3ccccc3)c2n1	30.4	37.5	56.5*	-0.7	21.5	51.4*
COc1ccccc1-c1cc(C(F)(F)F)nc(S(=O)(=O)CCCC(=O)Nc2cc(C)on2)n1	29.8	9.7	18.0	10.9	8.7	/
COc1ccc2oc(C(=O)OCC(=O)N3CCC(C)CC3)c(C)c2c1	7.0	-0.7	49.9	-15.0	36.4	/
CCOc1cc(NCc2ccccc2)c2ncn(C(C)C)c2c1	-8.1	21.7	62.8*	-4.9	20.4	40.1*
CCCCCCNc1c([N+](=O)[O-])c(=O)sc2ccccc12	3.0	33.4	36.9	/	31.8	/
COc1cccc(OC)c1C(=O)Nc1ccccc1Sc1ccccc1	-0.3	0.7	24.0	/	18.0	/
Cc1ccc(-c2nc(N/N=C/c3cccc([N+](=O)[O-])c3)c3ccccc3n2)cc1	33.9	29.9	24.3	-26.9	20.1	/

Bioassay records as filed in PubChem BioAssay.
